# Bioassay records (PubChem)
# Wee1 stabilizer – blocks degradation of human Wee1 kinase; P30291; HeLa Luc-Wee1K328M stability, luciferase luminescence; 100% = proteasome inhibitor MG132 effect; reporter increase, % at 5 µM; actives 1.2% (n = 220,000); AID 1321;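 active means activation above the mean of all tested compounds plus 3 SD, set per screening run, cut at about 8.8% in these data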;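 further: cells exposed to compound for 20 h before luminescence read; 0% = DMSO alone and 100% = MG132 at 30 µM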
# Target sequence (P30291 whole entry K328M): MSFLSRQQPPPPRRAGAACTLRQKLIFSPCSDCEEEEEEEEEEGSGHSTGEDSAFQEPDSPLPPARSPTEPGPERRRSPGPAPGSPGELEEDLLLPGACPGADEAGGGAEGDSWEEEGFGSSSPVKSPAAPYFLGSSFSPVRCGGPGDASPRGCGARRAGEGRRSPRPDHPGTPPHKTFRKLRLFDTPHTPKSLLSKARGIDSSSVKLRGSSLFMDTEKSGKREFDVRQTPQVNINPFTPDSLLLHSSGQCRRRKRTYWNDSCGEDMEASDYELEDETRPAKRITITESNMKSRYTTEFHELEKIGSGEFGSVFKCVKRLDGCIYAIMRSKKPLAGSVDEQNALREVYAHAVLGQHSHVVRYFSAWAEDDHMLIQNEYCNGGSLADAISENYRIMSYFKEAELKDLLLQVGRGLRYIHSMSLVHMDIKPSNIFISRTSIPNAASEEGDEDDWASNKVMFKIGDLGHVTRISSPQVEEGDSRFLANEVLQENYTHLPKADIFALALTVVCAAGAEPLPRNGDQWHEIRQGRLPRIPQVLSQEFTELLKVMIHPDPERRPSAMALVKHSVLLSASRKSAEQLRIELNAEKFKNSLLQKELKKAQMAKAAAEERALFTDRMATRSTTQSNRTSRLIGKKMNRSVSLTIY
# DAX1 inh-1 – inhibitors of DAX1 repression of SF-1 activated StAR promoter. HEK293T StAR-luciferase reporter, SF-1/DAX-1 repression relief. actives 1.1% (n = 370,000). inhibition, % at 6.8 µM. AID 652010;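 active means inhibition above the mean over all tested compounds plus 3 SD, cut at about 3.6% in these data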;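 further: 0% = DAX-1 cells with DMSO and 100% = cells lacking DAX-1 with DMSO; higher inhibition means more luminescence from relief of DAX-1 repression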
# ssDAF12 agonist – activates DAF-12 receptor from parasite S. stercoralis | HEK293 ssDAF-12/GRIP1 lit1-tk-luc reporter, luminescence; % of 3 µM dafachronic acid response | activation, % at 6.8 µM | actives 1% (n = 370,000);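 active means activation above the mean over all tested compounds plus 3 SD, cut at about 0.9% in these data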;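 further: 0% = DMSO-only wells and 100% = 3 µM delta7-dafachronic acid wells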
# hgDAF12 agonist – activates the H. glycines DAF-12 receptor ligand-binding domain. activation, % at 6.8 µM. HEK293 GAL4-hgDAF12 UAS-luciferase reporter, agonist luminescence; normalized to butyrate control. AID 687014. actives 1.8% (n = 370,000);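 active means activation above a cutoff set at the mean of all screened compounds plus 3 SD, cut at about 10% in these data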;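 further: 0% = DMSO wells and 100% = sodium butyrate wells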
# DAX1 inh-2 – NR0B1 (DAX1) inhibition; inhibition, % at 6.75 µM; P51843; actives 0.99% (n = 340,000); HEK293 Gal4-DAX1 luciferase reporter, luminescence;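 active means inhibition above the mean over all tested compounds plus 3 SD, cut at about 4.2% in these data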;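 further: 0% = DAX1-transfected cells with DMSO and 100% = empty-vector control cells with DMSO; inhibition shows as a rise in luminescence from relieved DAX1 repression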
# hcDAF-12 act – H. contortus DAF-12 activation, primary screen | activation, % at 6.8 µM | actives 1.4% (n = 370,000) | AID 652067 | HEK293 hcDAF-12 lit1-tk-luc reporter, luminescence; 0% DMSO, 100% Δ7-dafachronic acid;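 active means activation above the mean of all tested compounds plus 3 SD, cut at about 5.5% in these data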;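 further: 100% = response to 3 µM Δ7-dafachronic acid high control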
# LXR ag – LXR-beta agonism as hcDAF-12 counter-screen; AID 743027; HEK293 Gal4-LXR tk-luc reporter, luminescence, 24 h; normalized: DMSO 0%, positive control 100%; 3,400 tested, under 10 active; shares compounds with hcDAF-12 act; activation, % at 6.8 µM;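 active means mean percent activation of the reporter above a cutoff set as the average over tested compounds plus their standard deviation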
# hcDAF12 ag – hcDAF-12 agonism, confirmation assay; activation, % at 6.8 µM; AID 743032; HEK293 hcDAF-12 lit1-tk-luc reporter, luminescence; % of Δ7-dafachronic acid response; actives 61% (n = 3,400); shares compounds with hcDAF-12 act;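 active means mean activation across triplicate tests above the threshold derived from the earlier primary screen, cut at about 5.5% in these data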;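 further: 0% = DMSO only wells and 100% = 3 µM Δ7-dafachronic acid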
# An asterisk follows results filed as active; . = not tested or not shown. This is a sample that favours compounds with a hit; in the whole collection about 4.6% have one here.
SMILES,Wee1 stabilizer,DAX1 inh-1,ssDAF12 agonist,hgDAF12 agonist,DAX1 inh-2,hcDAF-12 act,LXR ag,hcDAF12 ag
O=C1c2ccccc2NC(c2ccc(-c3cccs3)o2)N1O (centres undefined),.,2,1.0*,12*,2,7.1*,1,6.0*
Cc1ccc2nc(-c3ccncc3)c(NC3CCCCC3)n2c1,-3,2,-2,3,3,-1,.,.
C(=N\Nc1nncc2ccccc12)/c1ccccc1,7,2,0,8,3,7.7*,2,14*
O=C(Nc1nc(-c2ccccn2)cs1)C1CC1,1,1,0,3,-1,0,.,.
C=CCOc1c(CNc2cccc(C(=O)O)c2)cccc1OC,-2,3,0,9,1,7.3*,0,3
CN(C)c1ccc(/C=N/Nc2nc3ccccc3o2)cc1,.,2,1,10,-1,7.7*,1,5
CCN(CC)c1ccc(NC(=O)Nc2ccc(C(C)=O)cc2)cc1,1,-1,-1,2,-2,1,.,.
c1ccc2c(c1)Nc1nccnc1S2,-3,2,0,7,-1,7.7*,0,7.5*
Cn1c(CNc2ccccc2)nc2ccccc21,0,2,1.1*,10,2,8.7*,0,6.9*
Cc1ccc(N=Nc2[nH]c3ccccc3c2O)cc1,1,2,1,13*,3,9.5*,1,12*
CCOc1ccc(Br)cc1CNCCN1CCOCC1,3,0,-1,0,0,13*,0,1
Nc1cccc2c1C(=O)N(CCOc1ccccc1F)C2=O,.,3,1.9*,11*,1,18*,2,18*
O=C(CN1CCCC1)N/N=C/c1c(O)ccc2ccccc12,.,-2,-2,-9,0,0,.,.
Cc1cccc(NC(=S)N(C)Cc2cn(C)c3ccccc23)c1,2,-1,-1,-1,-1,1,.,.
COc1ccccc1C(=O)N/N=C(\C)CC(=O)Nc1ccccn1,.,0,0,3,-1,7.3*,0,6.0*
O=C(CCCCl)Oc1ccc2cc(-c3ccc4ccccc4n3)c(=O)oc2c1,6,1,0,4,0,8.4*,0,5
CCCCOc1ccc(CN(CCO)CCO)cc1[N+](=O)[O-],0,0,-1,0,1,1,.,.
COc1cc(NC(=O)C[n+]2ccc(C(=O)c3ccccc3)cc2)cc(OC)c1,.,0,-1,4,0,0,.,.
Nc1[nH]n(-c2ccccc2)c(=O)c1N=Nc1ccccc1[N+](=O)[O-],-3,1,0,8,2,2,.,.
COC(=O)C(Cc1c[nH]c2ccccc12)NC(=O)c1cccc(S(=O)(=O)N2CCCCC2)c1 (centres undefined),.,1,-1,2,0,2,.,.
Brc1ccc(CNc2ccc3ncccc3c2)cc1,.,-1,-2,2,-2,-1,.,.
COc1ccccc1-c1nnc(SCC(=O)N2CCCC2)o1,.,1,1.4*,1,3,6.7*,0,9.1*
CC(NC(=O)c1cccc(S(=O)(=O)N2CCc3ccccc32)c1)c1ccco1 (centres undefined),.,0,-1,-1,1,0,.,.
NNC(=O)c1cc(NS(=O)(=O)c2cccs2)cc(NS(=O)(=O)c2cccs2)c1,.,0,-1,-2,0,0,.,.
Cc1c[nH]c2cccc(-c3cccc4ccccc34)c12,.,1,-1,2,.,0,.,.
SMILES,Wee1 stabilizer,DAX1 inh-1,ssDAF12 agonist,hgDAF12 agonist,DAX1 inh-2,hcDAF-12 act,LXR ag,hcDAF12 ag
COc1cccc(C(=O)O/N=C(\N)c2ccccn2)c1OC,.,3,0,10,1,6.6*,1,6.4*
O=C(NCc1ccccc1)C(C1CC1)n1c(Cc2cc(F)cc(F)c2)nc2ccccc21 (centres undefined),.,0,0,-1,.,-1,.,.
O=[N+]([O-])c1cccc(COc2cccc(CO)c2)c1,.,2,-1,9,1,0,.,.
Cc1ccc(NC(=S)N2CCCC(CO)C2)c(C)c1 (centres undefined),-2,2,0,11*,2,6.9*,0,2
C[C@@H]1CN([C@H](C)CO)C(=O)CCCn2nncc2CO[C@H]1CN(C)Cc1ccc2c(c1)OCO2,.,-1,-1,-3,4,0,.,.
Cc1csc(NC(=O)c2ccc(COc3cccc(F)c3)o2)n1,.,2,-1,9,.,1,.,.
CCOC(=O)N1CCN(C(=O)c2cc3c(=O)n4cccc(C)c4nc3s2)CC1,.,0,0,2,2,7.4*,0,3
c1ccc(Nc2nc(-c3ccccn3)cs2)cc1,5,2,1.3*,13*,1,13*,2,11*
NC(=O)[C@@H]1[C@@H]2C(=O)N(c3ccc(F)cc3)C(=O)[C@@H]2[C@H]2C=Cc3ccccc3N21,0,0,0,1,.,7.5*,0,5
COC(=O)[C@]12C[C@H](CC(=O)N3CCCC3)C(=O)N(Cc3ccc(Cl)cc3Cl)C1=C[C@H](C(C)C)O[C@@H]2C1CC1,.,-2,0,-2,.,0,.,.
CCc1ccc(N2NC(=O)/C(=C/C=C/c3ccco3)C2=O)cc1,0,0,0,0,-1,7.7*,0,1
CCOc1ccccc1NC(=O)CNC(=O)N1CC(=O)Nc2ccccc21,.,3,0,2,1,7.0*,0,3
CC(=O)OCC1=C(C(=O)O)N2C(=O)[C@@H](NC(=O)Cc3ccccc3)[C@H]2SC1,.,0,-1,-2,1,1,.,.
Cc1nc2sc(C(=O)Nc3ccccc3)c(N)c2c(C)c1[N+](=O)[O-],4,4.0*,1.6*,10,6.9*,8.1*,1,9.4*
CCc1ccc(C(C)NC(=O)COC(=O)c2ccc(-n3cnnn3)cc2)cc1 (centres undefined),.,0,-1,-1,0,-1,.,.
COc1cc2cc(Oc3ccc4ccc(=O)oc4c3)c(=O)oc2cc1O,-1,-1,-1,1,1,0,.,.
c1cnc2c(OCc3nc4ccccc4[nH]3)cccc2c1,2,2,1.2*,8,2,11*,1,9.6*
COc1cccc2[nH]c(C(=O)NCCCN3CCCC3=O)cc12,.,0,0,2,0,-3,.,.
C=CCCC(=O)N1CCCC(C(=O)c2cccc(OC)c2)C1 (centres undefined),.,0,-1,1,2,-1,.,.
